This is a sample that favours compounds with a hit; in the whole collection about 9.4% have one here.
SMN2 splice up = qHTS Assay for Enhancers of SMN2 Splice Variant Expression. HEK293 SMN2-luciferase splicing reporter, luminescence, 30-36 h. Potency, µM (series often up to 46.1 µM), for the others: at the top dose activity change, positive = activation, hits mostly activators. 2.8% of 210,000 active. AID 1458, 2008; further: % of control where 0% means no effect; nearly all actives have a fitted effect of over 55% in size
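HEK293 cells carry an SMN2 […]–luciferase reporter in which exon 7 inclusion puts luciferase in frame. Cells were plated 10-12 h before compound addition, then incubated 30-36 h at 37C. ONE-Glo luminescence was read; sodium butyrate at 4.5 mM final served as control.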
ELG1 genotoxic = qHTS screen for small molecules that induce genotoxicity in human embryonic kidney (HEK293T) cells expressing luciferase-tagged ELG1 | HEK293T ELG1-luciferase reporter, luminescence, 16 h | Potency, µM (doses to about 46 µM), for inactives: at the top dose activity change, positive = activation, hits mostly activators | 1.3% of 330,000 active; further: % of control where 0% means no effect; nearly all actives have a fitted effect of over 60% in size
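After overnight (16 hr) compound treatment at 37 °C, ELG1-luciferase HEK293T cells were lysed with ONE-Glo; luminescence quantified 30 min later at room temperature.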
FLuc counter = qHTS profiling assay for firefly luciferase inhibitor/activator using purifed enzyme and Km concentrations of substrates (counterscreen for miR-21 project) | Luciferin 4-monooxygenase (Photinus pyralis), P08659 | purified FLuc, Km substrates, luminescence inhibition | Potency, µM (highest dose often 57.5 µM), without a hit: at the top dose activity change, negative = inhibition, most hits filed as inhibitors | 6.9% of 360,000 active;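 further: plate controls were vehicle for no effect and reference inhibitor for full effect; nearly all actives have a fitted effect of over 55% in size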
Target sequence (P08659 whole entry, looked up): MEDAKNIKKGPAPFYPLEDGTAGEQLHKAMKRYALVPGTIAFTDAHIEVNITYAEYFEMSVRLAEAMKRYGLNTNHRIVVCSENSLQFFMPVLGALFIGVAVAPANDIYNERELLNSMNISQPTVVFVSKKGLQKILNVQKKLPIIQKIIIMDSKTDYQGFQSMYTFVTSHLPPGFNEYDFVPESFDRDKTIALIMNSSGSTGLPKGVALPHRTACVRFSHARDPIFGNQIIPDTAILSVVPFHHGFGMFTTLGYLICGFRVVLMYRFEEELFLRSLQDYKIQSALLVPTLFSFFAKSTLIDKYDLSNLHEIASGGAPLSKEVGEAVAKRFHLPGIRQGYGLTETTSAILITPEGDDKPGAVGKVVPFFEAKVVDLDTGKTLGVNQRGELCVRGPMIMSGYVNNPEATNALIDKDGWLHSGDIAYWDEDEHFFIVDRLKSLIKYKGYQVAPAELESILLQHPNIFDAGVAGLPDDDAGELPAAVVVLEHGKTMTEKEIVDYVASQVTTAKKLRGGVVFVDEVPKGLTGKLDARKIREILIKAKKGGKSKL
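Purified P. pyralis luciferase, 10 nM final, with Km-level 10 uM D-luciferin and 10 uM ATP in 50 mM Tris acetate pH 7.5, 10 mM Mg acetate, 0.01% Tween-20, 0.05% BSA; 6-point qHTS titration about 60 µM downward; luminescence read.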
Rab9 prom act = qHTS Assay for Rab9 Promoter Activators. Huh7 Rab9 promoter-luciferase reporter, luminescence, 24 h. Potency, µM (titrated, usually from 9.22 µM), without a hit: top-dose activation, negative = inhibition, most hits filed as activators. 2.8% of 320,000 active. AID 485297, 2010; further: % of control where 0% means no effect; nearly all actives have a fitted effect of over 60% in size
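Using Huh7 cells stably transfected with Rab9 promoter–luciferase, compounds were incubated 24 h at 37 °C, 5% CO2; luciferase luminescence was read 10 min after reagent addition.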
NPC1 promoter act = qHTS Assay for NPC1 Promoter Activators; Huh7 NPC1 promoter luciferase reporter, 24 h; Potency, µM (titrated, usually from 9.22 µM), without a hit: at the top dose activation, actives largely listed as activators; 2.4% of 320,000 active; further: % of control where 0% means no effect; nearly all actives have a fitted effect of over 60% in size
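NPC1 promoter–luciferase Huh7 cells; 24 h compound; luminescence.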
ELG1 DNA repair = qHTS screen for small molecules that inhibit ELG1-dependent DNA repair in human embryonic kidney (HEK293T) cells expressing luciferase-tagged ELG1. HEK293T ELG1-luciferase reporter, luminescence, 16 h; DNA damage induced by 5-fluorouridine. AID 504467, 2011. Potency, µM (titrated, usually from 46.1 µM), for the others: at the top dose activity change, negative = inhibition, actives largely listed as inhibitors. 2.3% of 330,000 active; further: on the % scale 0 is the no-effect control and ±100 the full control effect; nearly all actives have a fitted effect of over 55% in size
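Step one: seed 2,000 cells per well. Step two: pin-transfer compound or DMSO alongside 5-fluorouridine. Step three: incubate 16 hr, 37 °C, 5% CO2. Step four: add ONE-Glo, wait 30 min, read luminescence.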
An asterisk follows results filed as active; ? = inconclusive; . = not tested or not shown; [ ] = another dose, or the depositor's remark. The call rests on the fitted dose curve; in most records, active means well fitted curve in the direction sought with a large enough effect; inconclusive means small, poorly fitted or top-dose-only effect, or another doubt; inactive means no such curve, though single readings can be large; an effect the other way counts as inactive or inconclusive. Potency means the concentration at half of the fitted maximal effect.

SMILES	SMN2 splice up	ELG1 genotoxic	FLuc counter	Rab9 prom act	NPC1 promoter act	ELG1 DNA repair
COc1cccc2c1C(=O)c1c(O)c3c(c(O)c1C2=O)C[C@](O)(/C(C)=N\O)C[C@@H]3O[C@H]1C[C@H](N)[C@@H](O)[C@H](C)O1	-27%[9.22 µM]	.	.	.	.	.
CC(C)OCCCNC(=O)c1c(N)n(Cc2cccs2)c2nc3ccccc3nc12	-8%	-20%	-3%	6%	0%	16µM*
O=C1NC(=O)N(c2ccc3c(c2)OCO3)C(=O)/C1=C/c1cccs1	10%	?	?	-2%	-6%	-7%
Clc1ccccc1Nc1ncnc(-n2cccc2)n1	?	?	7.6µM*	3.5µM*	2.8µM*	?
CCC(C)/C=C(C)/C=C/C1=CC2=C(Cl)C(=O)C(C)(OC(C)=O)C(=O)C2=CO1 (centres undefined)	.	3%	21µM*	15%	-1%	-3%
C(=C\c1ccccc1)/CN1CCN(CCOC(c2ccccc2)c2ccccc2)CC1	-30%	.	.	.	.	.
O=C(CSCc1ccccc1)Nc1ccc2c(c1)OCO2	11%	?	15µM*	3.2µM*	?	?
COCCOC(=O)c1c(N)n(Cc2ccc(OC)cc2)c2nc3ccccc3nc12	26%	-1%	?	-1%	1%	15µM*
COc1cc(/C=C2\C(=O)NC(=O)N(c3ccccc3)C2=O)c([N+](=O)[O-])cc1OC	0%	-1%	?	-8%	1%	3%
CN(c1ccc(OCC(=O)N2CCN(C/C=C/c3ccccc3)CC2)cc1)S(=O)(=O)c1cccs1	.	-7%	-2%	-23%	-8%	13µM*
O=C(O)C[C@H]1OCC=C2CN3CC[C@]45c6ccccc6N[C@@H]4[C@H]1[C@H]2C[C@H]35	-5%[9.22 µM]	.	.	.	.	.
CN(C(=O)Cc1ccc(Cl)c(Cl)c1)C(CN1CCCC1)c1cccc(N=C=S)c1 (centres undefined)	-92%	.	.	.	.	.
C[C@]12CC[C@H](N)CC1=CCC1C2CC[C@@]2(C)C1CC[C@@H]2O (some centres undefined)	.	-2%	.	.	.	16µM*
Nc1ccc(Cl)cc1N	7.1µM*	.	.	.	.	.
CCc1ccc(NC(=O)c2cccn(Cc3cccc([N+](=O)[O-])c3)c2=O)cc1	.	.	9.5µM*	.	.	.
Cc1ccsc1/C=C1\C(=O)NC(=S)N(C)C1=O	.	?	15µM*	-5%	0%	?
ClC(Cl)C(Cl)Cl	6%	.	.	.	.	.
O=C(Nc1ccc2nc(SCC(=O)N3CCOCC3)sc2c1)c1ccc(Cl)cc1	.	.	11µM*	.	.	.
Cc1ccc2nc(N3CCN(C)CC3)[nH]c2c1	104%	16µM*	27µM*	?	?	?
BrCCBr	-2%	.	.	.	.	.
O=C(c1ccco1)c1cn(Cc2ccc(Cl)cc2)c2ccccc12	4%	5%	?	-1%	2%	-24%
O=C(CN1CCCC1)Nc1ccc(NC(=O)Nc2ccccc2)cc1	.	16%	19µM*	?	?	?
CC(C)CN(CC(C)C)c1ccc(C=C2C(=O)NC(=S)NC2=O)cc1[N+](=O)[O-]	-9%	-3%	-12%	4%	10%	7%
CC[C@H](CO)Nc1nc(NCc2ccccc2)c2ncn(C(C)C)c2n1	18µM*	.	.	.	.	.
COc1ccc(Cl)cc1N=Cc1c(O)n(C)c(=O)n(C)c1=O	.	2%	1%	1%	-2%	?
SMILES	SMN2 splice up	ELG1 genotoxic	FLuc counter	Rab9 prom act	NPC1 promoter act	ELG1 DNA repair
Cc1ccc(NC(=O)c2cc(S(=O)(=O)N3CCOCC3)c(Cl)cc2Cl)cc1	-46%	.	-8%	.	.	.
COc1cc(/C=C2\C(=O)NC(=O)N(c3ccccc3)C2=O)cc(OC)c1O	30%	3%	21µM*	1%	-3%	7%
Cc1ccc2nc3c(cc2c1)CC1(C(=O)N(C)C(=O)N(C)C1=O)C1COCCN31 (centres undefined)	.	?	15µM*	23%	20%	?
O=C(O)c1cccc([As]=[As]c2cccc(C(=O)O)c2)c1 (centres undefined)	-11%[9.22 µM]	.	.	.	.	.
CCN(CC)C(=O)Oc1ccc2ccccc2c1Cl	?	13%	17µM*	28%	16%	?
COc1ccc2nc(NC3=NCCN3)sc2c1	10µM*	18µM*	5.4µM*	2.5µM*	2.8µM*	?
CCCOc1ccc(C(=O)Nc2ccc(-c3cc4ccccc4oc3=O)c(C)c2)cc1	-63%	.	1.7µM*	.	.	.
C=CCNC(=S)Nc1ccc(OC(=O)Nc2ccc(Cl)c(Cl)c2)cc1	.	-10%	-17%	-3%	-7%	5%
O=C(CN1CCCC1=O)Nc1ccccc1	7%	3%	2%	-3%	-1%	7%
O=C(COc1ccc(Cl)cc1Cl)N1CCN(C/C=C/c2ccccc2)CC1	-8%	-1%	2%	4%	0%	?
COc1ccc(CN2C(=O)NC(=O)/C(=C/c3ccc([N+](=O)[O-])o3)C2=O)cc1	-23%	5%	19µM*	0%	-5%	?
Cc1cc(C)cc(N2C(=O)NC(=O)/C(=C/c3cccn3-c3ccc(Cl)cc3)C2=O)c1	14%	-16%	0%	2%	7%	?
COc1ccc(C(=O)Nc2cccc(S(=O)(=O)NCc3ccco3)c2)cc1	.	-3%	.	.	.	?
c1cc(CCN2CCCCC2)ccn1	-17%[9.22 µM]	.	.	.	.	.
COc1ccc(C(=O)CN2CCCCC2)cc1	15%	6%	0%	10%	-19%	?
COc1ccc(-n2c(=S)[nH]c3c(sc(=S)n3-c3ccccc3)c2=O)c(OC)c1	.	0%	11µM*	-3%	-7%	0%
O=C(Oc1ccc(-c2nnco2)cc1)N1CCCCC1	.	10%	7%[2.3 µM]	22%	8%	?
Cc1c([C@@H](C)C2NC[C@H](C)C[C@@H]2O)ccc2c1C[C@@H]1[C@H]2CC=C2C[C@@H](O)CC[C@@]21C (some centres undefined)	-26%[9.22 µM]	.	.	.	.	.
COC(=O)C(O)(c1ccc(NC(=O)Oc2ccccc2)cc1)C(F)(F)F (centres undefined)	18%	2%	15µM*	-1%	1%	15%
CN1C(=O)C(=Cc2ccccc2OCc2ccc(Cl)cc2)C(=O)N(C)C1=O	?	?	9.5µM*	1%	-3%	?

Screening data: PubChem BioAssay, National Center for Advancing Translational Sciences (NCATS)
